Here are results for 56 molecules from PubChem BioAssay (EPA / NIEHS).

Read-out in experiment [1]: Collagen IV, COL4A1 (gene 1282)
In words: BSK_MyoF_CollagenIV: BioMAP Diversity Plus: MyoF Assay for Collagen IV Biomarker Activity (AID 2284247). The settings on record: primary human lung fibroblasts. The method in brief: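 ELISA read-out of Collagen IV in lung fibroblast cultures, 24 h post-dosing; gain of signal relative to DMSO vehicle baseline defines activity.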

Read-out in experiment [2]: Plasminogen activator inhibitor-1 (PAI1), SERPINE1 (gene 5054)
In words: BSK_MyoF_PAI1: BioMAP Diversity Plus: MyoF Assay for Plasminogen activator inhibitor-1 (PAI1) Biomarker Activity (AID 2284256).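 On outcome: PAI-1 protein level measured by ELISA in fibroblast cultures; PAI-1 read 24 h after compound addition.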 The settings on record: primary human lung fibroblasts. The method in brief:
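Primary human lung fibroblasts are dosed and incubated 24 h. PAI-1 is then measured by ELISA, while parallel cultures undergo SRB staining for overt cytotoxicity. Increases over DMSO define activity.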

Read-out in experiment [3]: Monokine induced gamma interferon (MIG), CXCL9 (gene 4283)
In words: BSK_KF3CT_MIG: BioMAP Diversity Plus: KF3CT Assay for Monokine induced gamma interferon (MIG) Biomarker Activity (AID 2284248). The settings on record: primary human keratinocytes with fibroblasts. The method in brief:
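KF3CT system: keratinocyte/fibroblast co-culture, 24 h post-dose, MIG by ELISA; activity vs DMSO, positive fitting direction.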

Read-out in experiment [4]: Vascular cell adhesion molecule 1 (VCAM1), VCAM1 (gene 7412)
Nature of the experiment: BSK_BF4T_VCAM1: BioMAP Diversity Plus: BF4T Assay for Vascular cell adhesion molecule 1 (VCAM1) Biomarker Activity (AID 2284249). The settings on record: primary human bronchial epithelial cells with fibroblasts. The method in brief:
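Cell-surface VCAM-1 quantified by ELISA after 24 h chemical exposure of human bronchial epithelial/dermal fibroblast co-cultures, with SRB staining in parallel wells for cytotoxicity; DMSO baseline, positive-direction fitting.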

Read-out in experiment [5]: Collagen I, COL1A1 (gene 1277)
Nature of the experiment: BSK_hDFCGF_CollagenI: BioMAP Diversity Plus: hDFCGF Assay for Collagen I Biomarker Activity (AID 2284250). The settings on record: primary human foreskin fibroblasts. In a few lines: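 ELISA read-out of Collagen I in human dermal foreskin fibroblast cultures, 24 h after dosing. Gain of signal versus DMSO vehicle defines activity.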

Read-out in experiment [6]: Interferon-inducible T-cell alpha chemoattractant (ITAC), CXCL11 (gene 6373)
In words: BSK_hDFCGF_ITAC: BioMAP Diversity Plus: hDFCGF Assay for Interferon-inducible T-cell alpha chemoattractant (ITAC) Biomarker Activity (AID 2284251). The settings on record: primary human foreskin fibroblasts. In a few lines:
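Chemical dosing of primary human foreskin fibroblast cultures preceded ELISA measurement of I-TAC at 24 h. Response was analysed in the positive direction using DMSO as baseline, while parallel SRB staining measured cytotoxicity.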

Read-out in experiment [7]: Plasminogen activator inhibitor-1 (PAI1), SERPINE1 (gene 5054)
In words: BSK_KF3CT_PAI1: BioMAP Diversity Plus: KF3CT Assay for Plasminogen activator inhibitor-1 (PAI1) Biomarker Activity (AID 2284252). The settings on record: primary human keratinocytes with fibroblasts. The method in brief: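 Keratinocyte + dermal fibroblast co-culture (human primary); 24 h post-dose; PAI-1 by ELISA; gain-of-signal fit vs DMSO control.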

Read-out in experiment [8]: Monocyte Chemoattractant Protein-1 (MCP1), CCL2 (gene 6347)
In words: BSK_IMphg_MCP1: BioMAP Diversity Plus: IMphg Assay for Monocyte Chemoattractant Protein-1 (MCP1) Biomarker Activity (AID 2284253). The settings on record: primary human endothelial cells with macrophages. The method in brief: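 ELISA readout of MCP-1 at 24 hours in IMphg co-cultures of venular endothelial cells and macrophages, normalised to DMSO; parallel cultures stained with sulforhodamine B for overt cytotoxicity.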

Read-out in experiment [9]: Interleukin-8 (IL8), CXCL8 (gene 3576)
In words: BSK_KF3CT_IL8: BioMAP Diversity Plus: KF3CT Assay for Interleukin-8 (IL8) Biomarker Activity (AID 2284254). The settings on record: primary human keratinocytes with fibroblasts. In a few lines:
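Chemicals were added to co-cultured human keratinocytes and foreskin fibroblasts, incubated 24 h, then IL-8 was quantified by ELISA. Cytotoxicity was tracked by sulforhodamine B total-protein staining in parallel cultures.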

Read-out in experiment [10]: Macrophage Inflammatory Protein-1 Alpha (MIP1a), CCL3 (gene 6348)
Nature of the experiment: BSK_IMphg_MIP1a: BioMAP Diversity Plus: IMphg Assay for Macrophage Inflammatory Protein-1 Alpha (MIP1a) Biomarker Activity (AID 2284255). The settings on record: primary human endothelial cells with macrophages. The method in brief:
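MIP-1a protein levels were quantified by ELISA after 24 h treatment of human endothelial cell–macrophage co-cultures, compared with DMSO. Parallel cultures were fixed with TCA and stained with 0.1% SRB to gauge overt cytotoxicity.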

SMILES strings stand for the structures. Values joined by “and” are separate entries in the source; they are usually repeats but may differ in a detail not shown here. Equal values may be shown once. The source holds several records for some structures; these can differ, active in one and inactive in another. Active and inactive are the calls of the source. How the source made its calls: active means hit-call score of the fitted dose curve at least 0.9, where 1 is the maximum; inactive means score below 0.9.

As a reminder, the AC50 is the concentration at which the activity in the assay is half-maximal.

Regarding `C=CC(=O)OCC(C)OCC(C)OCC(C)OC(=O)C=C` (stereo not drawn), the concentration at half-maximal activity (AC50) was 23.5 µM (active) in [1] and 30.9 µM (active) in experiment [2].
Taken in the same sequence, the figures for `c1ccc2sc(SSN3CCOCC3)nc2c1` were 14.9 µM (active) and 29.8 µM (active).
Regarding `C[N+](C)(C)CCCNS(=O)(=O)C(F)(F)C(F)(F)C(F)(F)C(F)(F)C(F)(F)C(F)(F)C(F)(F)C(F)(F)F`, the half-maximal activity concentration (AC50) was 48.9 µM (active) in [1]; 47.1 µM (active) and 49.6 µM (active) in [6]; 46.1 µM (active) in [7]; 50.5 µM (active) and 56.9 µM (active) in [10]; 21.9 µM (active) in experiment [2]. Moreover, the result in experiment [1], in experiment [3], in experiment [4], in experiment [5], in experiment [7] and in [8] was inactive. In addition, the outcome in experiment [9] and in experiment [2] was inactive.
Regarding `C=CCCCCCCCCC=O`, the result in [1] and in experiment [2] was inactive.
For the molecule `CC=C(C)C=CC=C(C)C`, the half-maximal activity concentration (AC50) in [1] and in experiment [2] was 0.016 µM (active) in each case.
Take `CC(C)CCCCCOC(=O)CS`: the result in [1] and in experiment [2] was inactive.
In the case of `CCCCCCC=O`, the result in [1] and in experiment [2] was inactive.
`CC1(C)CC(O)CC(C)(C)N1[O]`: the result in experiment [1] and in [2] was inactive.
As for `CC(c1cc(C(C)(C)C)cc(C(C)(C)C)c1O)c1cc(C(C)(C)C)cc(C(C)(C)C)c1O`, the outcome in experiment [1] and in experiment [2] was inactive.
Take `COc1ccc(C(=O)/C(Br)=C\C(=O)O)cc1`: the outcome in [1] and in experiment [2] was inactive.
Turning to `CC(C)c1cccc(C(C)C)c1N`, the result in experiment [1] and in [2] was inactive.
`CCc1cccc(C)c1N(C(=O)CS(=O)(=O)O)C(C)COC` (stereo not drawn): the result in experiment [1] and in [2] was inactive.
As to `CC/C=C\C/C=C\C/C=C\CCCCCCCC(=O)OC`, the results for the AC50 in experiment [1] and in experiment [2] were 20 µM (active) and 13.7 µM (active), respectively.
Regarding `Cc1c(O)cccc1O`, the result in experiment [1] and in experiment [2] was inactive.
Take `c1ccc2c(c1)[nH]c1ccccc12`: the outcome in [1] and in [2] was inactive.
For the molecule `C=CC(=O)NC(C)(C)C`, the outcome in [1] and in experiment [2] was inactive.
Turning to `CCCCC1C(=O)N(c2ccccc2)N(c2ccccc2)C1=O`, the outcome in [1] and in experiment [2] was inactive.
With `CCCCCCCO`, the outcome in experiment [1] and in experiment [2] was inactive.
For the molecule `O=C(O)C(F)(F)C(F)(F)C(F)(F)C(F)(F)C(=O)O`, the outcome in [1], in experiment [3], in [4], in [5], in experiment [6] and in experiment [7] was inactive. The outcome in experiment [8], in experiment [9], in experiment [10] and in [2] was inactive.
Turning to `CCN1CN(CC)CN(CC)C1`, the outcome in experiment [1] and in experiment [2] was inactive.
As to `COC(OC)(C(=O)c1ccccc1)c1ccccc1`, the outcome in experiment [1] and in experiment [2] was inactive.
In the case of `CCOC(=O)C1=NOC(c2ccccc2)(c2ccccc2)C1`, the outcome in [1] and in [2] was inactive.
For the molecule `Fc1ccc(Br)cc1`, the outcome in experiment [1] and in experiment [2] was inactive.
Turning to `C=C(C)C(=O)OCCCCCCCCCCCC`, the outcome in experiment [1] and in experiment [2] was inactive.
With `COc1ccc(C(=O)c2ccccc2)c(O)c1`, the result in experiment [1] and in experiment [2] was inactive.
Turning to `O=C(Cl)c1c(Cl)c(Cl)c(C(=O)Cl)c(Cl)c1Cl`, the result in experiment [1] and in experiment [2] was inactive.
For the molecule `O=C1CCCCCCCCCCC1`, the result in experiment [1] and in [2] was inactive.
For `CC(Cl)COP(=O)(OCC(C)Cl)OCC(C)Cl` (stereo not drawn), the outcome in experiment [1] and in experiment [2] was inactive.
In the case of `CCCCCCCCCCCC(C)=O`, the outcome in experiment [1] and in [2] was inactive.
`CC/C=C\CCOC(=O)c1ccccc1O`: the half-maximal activity concentration (AC50) in [1] is 33.2 µM (active); in experiment [2], 31.3 µM (active).
Regarding `CCOC(=O)C1=NN(c2ccc(Cl)cc2Cl)C(C)(C(=O)OCC)C1` (stereo not drawn), the result in [1] and in experiment [2] was inactive.
On to `CCNc1nc(NC(C)(C)C)nc(OC)n1`, for which the result in experiment [1] and in experiment [2] was inactive.
Turning to `Nc1nc(N)nc(-c2ccccc2)n1`, the outcome in experiment [3], in experiment [5], in experiment [6], in [7] and in experiment [9] was inactive.
For `CCC1(C)C(=O)N(Cl)C(=O)N1Cl` (stereo not drawn), the outcome in experiment [1] and in experiment [2] was inactive.
Take `C=CC(=O)OCCCCCCOC(=O)C=C`: the half-maximal activity concentration (AC50) in experiment [1] is 3.31 µM (active); in experiment [2], 34.6 µM (active).
For `CCCCCC1=CCCC1=O`, the outcome in experiment [1] and in [2] was inactive.
Consider `Oc1ccccc1Cc1ccccc1O`, for which the result in [3], in experiment [5], in experiment [6], in experiment [7] and in experiment [9] was inactive.
`Clc1cc(Cl)c(Cl)c(Cl)c1Cl`: in experiment [1], the outcome was inactive. The AC50 in experiment [2] is 31.9 µM (active).
In the case of `CCCCCCCCC(CO)CCCCCC` (stereo not drawn), the outcome in experiment [1] and in [2] was inactive.
Regarding `CC(CCC(=O)O)(c1ccc(O)cc1)c1ccc(O)cc1`, the outcome in experiment [3], in experiment [5], in [6], in experiment [7] and in experiment [9] was inactive.
On to `CC(C)C(=O)OCCc1ccccc1`, for which the result in experiment [3], in experiment [5], in experiment [6], in [7] and in experiment [9] was inactive.
Turning to `Oc1ccc(/C=C/c2cc(O)cc(O)c2)cc1`, the result in experiment [1] and in [2] was inactive.
Turning to `CC(C)[N+](C)(CCOC(=O)C1c2ccccc2Oc2ccccc21)C(C)C`, the result in [1] was inactive. Also, the AC50 in [2] is 0.0398 µM (active).
As to `O=C1CCCCCCCCCCCN1`, the outcome in experiment [1] and in experiment [2] was inactive.
Take `O=C(Oc1ccccc1)c1ccccc1C(=O)Oc1ccccc1`: the result in experiment [1] and in [2] was inactive.
Turning to `CC1=CC=C(C(C)C)CC1`, the result in [1] and in [2] was inactive.
Turning to `C=CC(=O)OCCCCCCCC(C)C`, the result in [1] and in experiment [2] was inactive.
Regarding `c1ccc(Nc2cccc3ccccc23)cc1`, the concentration at half-maximal activity (AC50) is 38.9 µM (active) and 33.8 µM (active) in experiment [3]; 14.3 µM (active) in [5]; 30.1 µM (active) and 30.3 µM (active) in experiment [6]; 27.4 µM (active) and 26.5 µM (active) in experiment [7]; 31.6 µM (active) and 29.4 µM (active) in experiment [9]. Further, the result in experiment [5] was inactive.
With `Nc1cccc(N)n1`, the outcome in experiment [1] and in experiment [2] was inactive.
With `Oc1c(Cl)cc(Cl)c(Cl)c1Cl`, the outcome in experiment [1] was inactive. Moreover, the half-maximal activity concentration (AC50) in experiment [2] was 28.3 µM (active).
On to `CCOC(=O)/C=C\C(=O)OCC`, for which the outcome in experiment [1] and in [2] was inactive.
In the case of `CCCCCCOC(=O)CCCCC(=O)OCCCCCC`, the outcome in [1] and in experiment [2] was inactive.
Turning to `CC=C(C)C(C)=O`, the outcome in [1] and in experiment [2] was inactive.
Consider `CCCCCCCCCCCC(=O)N(C)CC(=O)O`, for which the result in experiment [3], in [5], in [6], in experiment [7] and in experiment [9] was inactive.
As to `C=CC(=O)NCOCCCC`, the outcome in experiment [1] and in experiment [2] was inactive.
In the case of `CCCC(C)C(=O)OCC` (stereo not drawn), the outcome in experiment [3], in experiment [5], in experiment [6], in experiment [7] and in experiment [9] was inactive.
